Reference: ChEMBL document CHEMBL4513216, “Probing the Open Global Health Chemical Diversity Library for Multistage-Active Starting Points for Next-Generation Antimalarials” (ACS Infect Dis, 2020)
The campaign covered roughly 65,000 compounds. About 2,100 (3.2%) showed an effect of 50% or more. The median lay at about -52%. The sample holds strong results, similar compounds and a random draw of the others, so the mix is not that of the screen.

System: Plasmodium falciparum
Assay: Screen against P. falciparum Asexual Blood Stage (ABS), at 5uM
Format: functional, Dd2
Details: tested at 5 uM

Structure (SMILES) | INHIBITION [%]
Clc1cccc2c3c([nH]c12)CCN(Cc1cc2n(n1)CCCNC2)C3 | 89.7
CN1CCO[C@H]2CN(C(=O)c3ccncc3F)C[C@H]21 | -54.5
CNc1nccnc1C1CCN(C(C)C)CC1 | 10.5
CCN1C(=O)C2(CCN(CCN(C)C)CC2)c2ccccc21 | -56.2
Cc1nc2c(c(NCc3nc4ccccc4s3)n1)CCNCC2 | 71.3
CC(Cn1ccnc1)NCc1cc(Br)c2c(c1)OCO2 (stereo unspecified) | 6.16
Cc1cc(CN2CCC(CNS(=O)(=O)c3ccc(C)s3)CC2)c(C)o1 | 87.7
CCC[C@H]1CN(S(=O)(=O)c2c(C)noc2C)C[C@@H]1N | 82.5
Cc1cccc(CNC2CC3(CCN(CCO)CC3)c3ccccc32)n1 (stereo unspecified) | 78.6
Cc1cccc(N2CCN(C(=O)CCc3c(C)noc3Cl)CC2)c1 | 86.3
Cc1ccc([C@]2(O)CC[C@H]3CN(Cc4cccnc4)C[C@H]32)nc1 | -61.7
Cc1ccccc1-n1cc(C2=CCN(CCN3CCOCC3)CC2)cn1 | -4.21
C[C@@H]1CN(C2CCOCC2)C[C@]12CCN(c1cccnc1)C2=O | -104
COCCCN1CCCN(C(C)C(=O)Nc2cccc(I)c2)CC1 (stereo unspecified) | 90
NCC1(c2cccc(C(F)(F)F)c2)CCC1 | 26.1
CC(C)N1[C@H](Cn2cncn2)C[C@@H]2CNCC[C@@H]21 | -34.9
CN(C)C(=O)[C@H]1CC[C@@H]2[C@@H](CCN2Cc2ccccn2)O1 | -43.5
CCn1ccnc1CN1CCCN(C(=O)Cc2ccc(C)s2)CC1 | -75.1
C1Cc2nc(CCNc3nc(C4CC4)nc4c3CCNCC4)sc2C1 | 78.5
CC(C)[C@H](N)C(=O)N1CCSc2ccccc2C1 | 73.7
c1ccc2c(c1)C(NC1CCCC1)CC21CCNCC1 (stereo unspecified) | 75.7
Cn1ccnc1C(O)(CCNCc1ccc(Cl)o1)C(F)(F)F (stereo unspecified) | 71.1

Structure (SMILES) | INHIBITION [%]
CCOC[C@H]1CC[C@H]2[C@H](CCN2Cc2c(C)noc2C)O1 | -13.8
COc1ccc(Cl)cc1CC(=O)N1CCN(CCO)CC1 | -118
CCN1CCCC1CN(CCN(C)C)S(=O)(=O)c1ccccc1C#N (stereo unspecified) | 79.6
Cc1nc2sccn2c1CN(CCCN(C)C)Cc1ccco1 | 86.2
NC1(c2nc(-c3cccs3)cc(=O)[nH]2)CCCCC1 | -95.6
COc1ccc(N2CCCC3(C2)CN(c2nncs2)CCO3)cc1 (stereo unspecified) | 88
Cc1nn(C)cc1C1=NS(=O)(=O)N(C)C(C(=O)Nc2ccc(Cl)cc2)=C1 | 83.4
Cc1cc(Cl)ccc1C(=O)C1CCCN(Cc2cnc(N(C)C)s2)C1 (stereo unspecified) | -28.8
Cc1cnn(CC(C)NCc2ccc(C#N)cc2F)c1 (stereo unspecified) | -84.2
CC(C)N1CCC2(CCCNC2)C1=O (stereo unspecified) | 25.4
Cc1cnn(CC(C)NCCc2cccs2)c1 (stereo unspecified) | -30.1
COc1ccccc1CC(=O)N1CCN(Cc2ccco2)C[C@@H]1C | -101
Cn1cc(C2NC3(CCCC3)C(=O)N2CC2CC2)c(=O)n(C)c1=O (stereo unspecified) | -43.9
O=C(NCc1cnn2cccnc12)C1CC2(CCNCC2)CN1 (stereo unspecified) | -20.8
NC(=O)N1C[C@H]2CN(Cc3nccs3)C[C@H]2C1 | -12
O=S(=O)(c1ccc(Cl)cc1)N1C[C@@H]2CCN[C@@H]2C1 | 82
O=C(NCc1ccccc1)N1C[C@H]2CCN[C@H]2C1 | -86.8
O=C(NC1CC(F)(F)C1)[C@]12COC[C@H]1CN(Cc1cccnc1)C2 | -63.2
c1ccc(CO[C@@H]2CO[C@@]3(CCN(Cc4ccccn4)C3)C2)nc1 | -34.3
Fc1cccc(C(NCc2ncc[nH]2)c2ccccn2)c1 (stereo unspecified) | 91.8
CN1CCN(C[C@H]2OC[C@@H]3CCN(Cc4ccsc4)C[C@@H]32)CC1 | 77.7
CCc1cc(N2CCN3CCCCC3C2)n2nccc2n1 (stereo unspecified) | 6.52

Structure (SMILES) | INHIBITION [%]
CCS(=O)(=O)NC[C@]12COC[C@H]1CN(Cc1cccnc1)C2 | -97.3
O=C([C@@H]1CC[C@@H]2[C@@H](CCN2Cc2ccncc2)O1)N1CCCCO1 | -84.8
CCOCC(O)CN1CCN(C(=O)Cc2ccc(C)nc2)CC1 (stereo unspecified) | -7.76
Cc1csc([C@H]2C[C@@H]3CCN(Cc4cc(C)on4)C[C@H]3O2)n1 | -69.7
COc1ccc(C2SCC(=O)Nc3n[nH]cc32)c(OC)c1OC (stereo unspecified) | -164
Cc1cc(C)n(CCCn2cncc2-c2ccc3c(c2)CC(C)N3C)n1 (stereo unspecified) | 87.4
NC(=O)c1ccc(N2CCCCC2)c(NC(=O)c2ccc(Br)cc2)c1 | 71.3
COCCN1C[C@@H]2CC[C@H]1CN(Cc1ccc3ccccc3n1)C2 | 21.2
c1ccc(CN2CC[C@H]3CO[C@H](CNc4ncccn4)[C@H]3C2)cc1 | -6.23
Clc1cccc2c3c([nH]c12)CCN(Cc1cc2n(n1)CCNC2)C3 | 79.1
COCCn1cc(C(=O)NCCS(N)(=O)=O)c2ccccc21 | -110
CCN(Cc1c(F)cccc1Cl)c1cc(C2CCNCC2)nc(C)n1 | 76.4
CC(C)N1CCOCC2(CN(Cc3ccccn3)CCO2)C1 (stereo unspecified) | -62.4
Cc1nc[nH]c1CN1CCCC12CCN(c1ccccn1)CC2 | -15.3
Fc1ccc(OCCNC2CCN(Cc3ccncc3)CC2)c(F)c1 | 74.2
Cc1ncsc1CN1C[C@@H](OCc2ccncc2)[C@H]2OCCC[C@H]21 | -190
CN1CCCC(c2cccc(-c3cccc(C(F)(F)F)c3)n2)C1 (stereo unspecified) | 73.7
Cc1ccc(CN2CCO[C@H]3[C@@H](OCc4cccnc4)CC[C@@H]32)o1 | 3.59
CC[C@H]1CN2CC[C@H]1C[C@@H]2CNC(=O)Nc1ccccc1 | -65.9
COc1ccc(NC(=O)Cn2nc(C)c(C(C)=O)c2C)cc1 | 89.7
c1csc(CN2C[C@@H]3COC[C@]3(COCc3ccncc3)C2)c1 | -42.6
CC(C)c1ncc(Cl)c(C(=O)N2CCN3CCCCC3C2)n1 (stereo unspecified) | -158
